Experimental findings from PubChem BioAssay AID2284089 (EPA ToxCast) are described below.

Activity calls are given as the source filed them. Rule for the calls: active = hit-call score of the fitted dose curve at least 0.9, where 1 is the maximum; inactive = score below 0.9.

Cytochrome P450 2C19 (Homo sapiens), sequence (P33261 whole entry, looked up): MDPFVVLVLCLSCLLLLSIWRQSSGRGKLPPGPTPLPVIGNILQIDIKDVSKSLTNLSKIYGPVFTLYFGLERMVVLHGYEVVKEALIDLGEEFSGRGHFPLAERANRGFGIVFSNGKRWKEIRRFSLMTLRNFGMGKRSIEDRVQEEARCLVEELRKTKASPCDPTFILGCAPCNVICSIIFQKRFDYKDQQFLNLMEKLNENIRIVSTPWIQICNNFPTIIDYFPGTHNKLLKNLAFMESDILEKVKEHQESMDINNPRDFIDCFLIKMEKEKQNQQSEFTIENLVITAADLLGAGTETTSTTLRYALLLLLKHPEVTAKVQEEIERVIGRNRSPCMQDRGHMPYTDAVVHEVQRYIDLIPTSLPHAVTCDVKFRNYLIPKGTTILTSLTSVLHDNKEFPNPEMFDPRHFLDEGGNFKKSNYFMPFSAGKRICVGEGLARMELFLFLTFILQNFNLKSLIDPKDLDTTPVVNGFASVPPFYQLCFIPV

The assay has as its target Cytochrome P450 2C19 (Homo sapiens) (UniProt P33261). Briefly: ERF_FR_ADME_hCYP2C19_CEC: Eurofins (ERF) CYP450-related Enzyme Activity (ADME) Assay for CYP2C19 Inhibition Assay, CEC Subtrate. As to the method: ERF_FR_ADME_hCYP2C19_CEC is a biochemical, single-readout assay that uses extracted gene-proteins in a cell-free assay. Measurements were taken 0.83 hour after chemical dosing in a 96-well plate. See CYP2C19 inhibition (recombinant, CEC substrate).ERF_FR_ADME_hCYP2C19_CEC is an assay component calculated from the ERF_FR_ADME_hCYP2C19_CEC assay. It is designed to measure enzyme activity using a type of enzyme reporter as detected by fluorescence intensity of HFC with fluorimetry technology.Data from the assay component ERF_FR_ADME_hCYP2C19_CEC was analyzed at the assay endpoint, ERF_FR_ADME_hCYP2C19_CEC, in the positive analysis fitting direction relative to acetonitrile as the negative control and baseline of activity. Using a type of enzyme reporter, loss-of-signal activity can be used to understand changes in enzymatic activity as they relate to gene CYP2C19. To generalize the intended target to other relatable targets, this assay endpoint is annotated to the cyp intended target family, where the subfamily is steroidogenesis-related.
Assay is performed with 1 compound concentration(s) and each concentration tested using 2 replicate
In general, AC50 refers to the concentration at which the activity in the assay is half-maximal. `O=C(/C=C/c1ccc(O)cc1)CC(=O)/C=C/c1ccc(O)cc1`: the AC50 is 1470 nM (active).
